{"source": "PubChem BioAssay AID2284153", "about": "(EPA ToxCast)", "note": "Activity calls are given as the source filed them. The calls were made as follows: active = hit-call score of the fitted dose curve at least 0.9, where 1 is the maximum; inactive = score below 0.9.", "data": [{"target": "Muscarinic acetylcholine receptor M1 (Homo sapiens) (UniProt P11229)", "sequence (P11229 whole entry, looked up)": "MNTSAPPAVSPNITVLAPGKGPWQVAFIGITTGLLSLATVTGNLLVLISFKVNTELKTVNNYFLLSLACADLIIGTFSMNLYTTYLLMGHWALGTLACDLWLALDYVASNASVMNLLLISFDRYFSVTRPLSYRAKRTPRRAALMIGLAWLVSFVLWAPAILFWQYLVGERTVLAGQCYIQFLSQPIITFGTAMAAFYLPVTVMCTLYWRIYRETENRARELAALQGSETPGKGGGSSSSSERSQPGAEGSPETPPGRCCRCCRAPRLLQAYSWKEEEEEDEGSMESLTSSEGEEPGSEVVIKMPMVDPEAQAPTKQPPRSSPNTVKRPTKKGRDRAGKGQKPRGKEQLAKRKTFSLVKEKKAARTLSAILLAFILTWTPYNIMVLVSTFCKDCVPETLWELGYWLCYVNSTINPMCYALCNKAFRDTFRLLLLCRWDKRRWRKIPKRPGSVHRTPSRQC", "test": "ERF_FR_GPCR_hCHRM1: Eurofins (ERF) G Protein-Coupled Receptor (GPCR) Radioligand Binding LeadHunter Assay for human Muscarinic Acetylcholine Receptor M1 Antagonism, conducted at France lab site", "method": "ERF_FR_GPCR_hCHRM1 is a biochemical, single-readout assay that uses extracted gene-proteins in a cell-free assay. Measurements were taken 1 hour after chemical dosing in a 96-well plate. See M1 Human Acetylcholine (Muscarinic) GPCR Binding (Antagonist Radioligand) Assay, Cerep.ERF_FR_GPCR_hCHRM1 is an assay component calculated from the ERF_FR_GPCR_hCHRM1 assay. It is designed to measure radioligand binding using a type of binding reporter as detected by scintillation counting with radiometry technology.Data from the assay component ERF_FR_GPCR_hCHRM1 was analyzed at the assay endpoint, ERF_FR_GPCR_hCHRM1, in the positive analysis fitting direction relative to DMSO as the negative control and baseline of activity. Using a type of binding reporter, loss-of-signal activity can be used to understand changes in binding as they relate to gene CHRM1. To generalize the intended target to other relatable targets, this assay endpoint is annotated to the gpcr intended target family, where the subfamily is acetylcholine (Muscarinic).\nHuman cells are incubated for 60 minutes at room temprature with [3H]pirenzepine ligand (2 nM) and pirenzepine as control inhibitor.Test Sample Requirements: Minimum for 1) Screen: 60 ul of 10 mM stock -OR- 1 mg (pre-weighed) for 10 uM final testing. 2) Dose Response: 90 ul of 10 mM stock -OR- 1 mg (pre-weighed) for a top concentration at 10 uM.", "values": [{"compound": "O=C(/C=C/c1ccc(O)cc1)CC(=O)/C=C/c1ccc(O)cc1", "AC50": "5 µM (active)"}]}]}
